Experiments:
Settings in all cases: concentration: 1 μM, replicates: in singlicate; n = 1
[1] = tested on: T1, RSK4(Kin.Dom.1-N-terminal)
T1 construct: gene RPS6KA6

[2] = tested on: T2, RSK4(Kin.Dom.2-C-terminal)
T2 construct: gene RPS6KA6

S6K1 = tested on: S6K1
SBK1 = tested on: SBK1
SGK2 = tested on: SGK2
SGK3 = tested on: SGK3
SGK = tested on: SGK
SIK2 = tested on: SIK2
SIK = tested on: SIK
SLK = tested on: SLK
SNARK = tested on: T3, SNARK
T3 construct: gene NUAK2

SNRK = tested on: SNRK
SRC = tested on: SRC
SRMS = tested on: SRMS
SRPK1 = tested on: SRPK1
SRPK2 = tested on: SRPK2
SRPK3 = tested on: SRPK3
STK16 = tested on: STK16
STK33 = tested on: STK33
STK35 = tested on: STK35
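Further: KINOMEscan kinase panel screen.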

Compound | %Inh [1] | %Inh [2] | %Inh (S6K1) | %Inh (SBK1) | %Inh (SGK2) | %Inh (SGK3) | %Inh (SGK) | %Inh (SIK2) | %Inh (SIK) | %Inh (SLK) | %Inh (SNARK) | %Inh (SNRK) | %Inh (SRC) | %Inh (SRMS) | %Inh (SRPK1) | %Inh (SRPK2) | %Inh (SRPK3) | %Inh (STK16) | %Inh (STK33) | %Inh (STK35)
CC(C)c1nc(-c2cccc(NS(=O)(=O)c3c(F)cccc3F)c2F)c(-c2ccnc(Nc3ccc(N4CCOCC4)nc3)n2)s1 [GSK2008607] | 10% | 39% | 82% | 40% | 9% | 28% | 40% | 91.3% | 99.5% | 97% | 29% | 0% | 100% | 99.5% | 38% | 0% | 0% | 46% | 83% | 36%
Nc1ncc(-c2ccc3nccc(-c4ccncc4)c3c2)cc1S(=O)(=O)N1CCOCC1 [GSK1627798] | 14% | 22% | 0% | 3% | 0% | 7% | 0% | 0% | 0% | 36% | 8% | 0% | 0% | 0% | 0% | 0% | 4% | 22% | 0% | 0%
COc1cc(Nc2nccc(N3CCC(NC(=O)Nc4cccc(C(C)=O)c4)C3)n2)cc(OC)c1OC (stereo not shown) [GSK1379753] | 15% | 12% | 19% | 11% | 5% | 0% | 0% | 0% | 0% | 30% | 21% | 0% | 10% | 0% | 50% | 0% | 0% | 83% | 0% | 0%
CN1CCN(Cc2cccc(-c3ccc4c(Nc5ccc(Oc6ccccc6)cc5)ccnc4c3)c2)CC1 [GW578342] | 0% | 0% | 0% | 11% | 0% | 1% | 7% | 1% | 0% | 0% | 0% | 0% | 34% | 97.1% | 69% | 20% | 0% | 2% | 13% | 70%
COC(=O)Nc1nc2ccc(Oc3ccc(NC(=O)Nc4cc(C(F)(F)F)ccc4F)cc3)cc2n1C.Cl [GW692089] | 0% | 0% | 1% | 4% | 0% | 20% | 8% | 0% | 1% | 49% | 17% | 0% | 0% | 0% | 26% | 57% | 5% | 0% | 30% | 0%
COc1cccc(-c2ccc3c(NC(=O)C4CC4)n[nH]c3n2)c1 [SB-710903] | 5% | 21% | 8% | 0% | 5% | 2% | 19% | 0% | 0% | 30% | 0% | 0% | 0% | 0% | 10% | 50% | 0% | 26% | 0% | 0%
COc1ccc(Nc2nccc(NCCNC(=O)c3cc4ccccc4s3)n2)cc1 [GSK1379896] | 0% | 0% | 7% | 20% | 6% | 0% | 0% | 0% | 0% | 18% | 0% | 2% | 9% | 0% | 32% | 0% | 3% | 13% | 0% | 0%
COc1cccc(C(=O)Nc2cccc(Oc3ccc4nc(NC(=O)C5CC5)cn4n3)c2)c1 | 0% | 0% | 0% | 0% | 0% | 23% | 0% | 27% | 63% | 49% | 5% | 8% | 94.1% | 20% | 40% | 29% | 0% | 0% | 10% | 0%
CCc1ccc(-c2ccc3c(c2)-c2c(cnn2C)S(=O)(=O)N3C)cc1 | 0% | 0% | 4% | 0% | 0% | 0% | 0% | 4% | 6% | 0% | 8% | 0% | 0% | 0% | 0% | 0% | 18% | 0% | 0% | 2%
O=C(NC1CCN(c2ccnc(Nc3ccc(F)cc3)n2)C1)c1cc2ccccc2s1 (stereo not shown) [GSK1379716] | 0% | 24% | 0% | 24% | 0% | 0% | 14% | 6% | 11% | 32% | 0% | 0% | 1% | 0% | 31% | 37% | 4% | 15% | 0% | 6%
C[C@@H]1CC[C@@H](C(=O)Nc2ccccc2)CN1c1cc(-c2ccc3c(N)n[nH]c3c2)nc(N)n1 [GSK2286062] | 0% | 17% | 0% | 26% | 0% | 0% | 0% | 0% | 0% | 1% | 11% | 0% | 0% | 0% | 25% | 33% | 0% | 8% | 0% | 0%
CCn1c(-c2nonc2N)nc2c(C#CC(C)(C)O)ncc(OCCCCN)c21.O=C(O)C(F)(F)F.O=C(O)C(F)(F)F [GSK507274] | 2% | 7% | 1% | 44% | 12% | 2% | 0% | 5% | 2% | 1% | 94.7% | 19% | 0% | 0% | 0% | 42% | 18% | 0% | 0% | 0%
Cl.Cl.NCC(C(=O)Nc1cc(Br)c(-c2ccnc3[nH]ccc23)s1)c1ccccc1 (stereo not shown) [GSK1269851] | 0% | 2% | 35% | 3% | 0% | 24% | 28% | 0% | 0% | 14% | 0% | 0% | 0% | 0% | 73% | 59% | 90.7% | 13% | 52% | 0%
COc1ccc(CNC(=O)NC2CCN(c3ccnc(Nc4ccc(F)cc4)n3)CC2)cc1 [GSK1379788] | 0% | 12% | 0% | 0% | 0% | 0% | 0% | 0% | 0% | 7% | 0% | 0% | 0% | 0% | 0% | 11% | 0% | 9% | 0% | 0%
O=C(Nc1n[nH]c2nc(-c3ccc(O)cc3)ccc12)C1CC1 [SB-710363] | 70% | 0% | 40% | 0% | 36% | 15% | 43% | 0% | 0% | 61% | 0% | 0% | 0% | 2% | 20% | 0% | 25% | 73% | 0% | 0%
O=C(Nc1ccccc1F)NC1CCN(c2ccnc(Nc3ccc(F)cc3)n2)CC1 [GSK1379800] | 0% | 6% | 0% | 0% | 0% | 9% | 0% | 0% | 3% | 0% | 0% | 0% | 0% | 0% | 11% | 25% | 0% | 16% | 0% | 0%
Cc1occc1-c1ncc(OC[C@@H](N)Cc2c[nH]c3ccccc23)cc1-c1ccc2[nH]nc(C)c2c1.O=C(O)C(F)(F)F [GSK682037] | 61% | 0% | 56% | 19% | 0% | 20% | 0% | 65% | 54% | 95.2% | 60% | 0% | 65% | 0% | 54% | 0% | 70% | 0% | 86% | 69%
O=C(Nc1cccc(-c2nn3ccccc3c2-c2ccnc(Nc3cccc(C(F)(F)F)c3)n2)c1)c1c(F)cccc1F [GSK292658] | 0% | 0% | 0% | 20% | 0% | 8% | 11% | 0% | 9% | 54% | 9% | 15% | 15% | 22% | 12% | 0% | 17% | 0% | 4% | 20%
c1ccc(-c2n[nH]cc2Nc2ccnc3ccccc23)nc1 [GW694077] | 1% | 6% | 33% | 25% | 61% | 47% | 89% | 0% | 0% | 0% | 27% | 0% | 0% | 0% | 69% | 46% | 90% | 15% | 6% | 0%
C[C@@H](Oc1cc(-n2cnc3cc(-c4ccnc(NCCS(C)(=O)=O)c4)ccc32)sc1C(N)=O)c1ccccc1Cl [GSK907232] | 20% | 14% | 0% | 1% | 13% | 0% | 4% | 50% | 20% | 99% | 95.4% | 0% | 48% | 0% | 84% | 0% | 82% | 27% | 0% | 15%

— publication PMC5540273 (PLoS ONE, 2017)
